Shown are actives, neighbours in structure and some others; about 1.6% of the full set was active somewhere.
MOR-DOR ag = OPRM1-OPRD1 heterodimerization agonism | activation, % at 9.3 µM | cells, luminescence | P35372+P41143 | 0.3% of 340,000 active; in the data active = activation above about 18%
Target sequence (P35372 whole entry, looked up): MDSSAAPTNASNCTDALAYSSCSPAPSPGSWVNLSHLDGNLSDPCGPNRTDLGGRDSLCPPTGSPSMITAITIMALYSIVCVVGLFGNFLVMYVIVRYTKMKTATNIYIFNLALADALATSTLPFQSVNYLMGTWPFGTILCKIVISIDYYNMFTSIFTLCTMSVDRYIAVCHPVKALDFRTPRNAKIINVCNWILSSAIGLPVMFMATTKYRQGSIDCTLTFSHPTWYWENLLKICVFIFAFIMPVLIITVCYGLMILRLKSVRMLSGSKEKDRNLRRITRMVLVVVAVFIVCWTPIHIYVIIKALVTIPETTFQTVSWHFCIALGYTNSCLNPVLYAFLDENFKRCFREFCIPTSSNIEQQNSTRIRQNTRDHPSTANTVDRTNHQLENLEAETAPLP
Target sequence (P41143 whole entry, looked up): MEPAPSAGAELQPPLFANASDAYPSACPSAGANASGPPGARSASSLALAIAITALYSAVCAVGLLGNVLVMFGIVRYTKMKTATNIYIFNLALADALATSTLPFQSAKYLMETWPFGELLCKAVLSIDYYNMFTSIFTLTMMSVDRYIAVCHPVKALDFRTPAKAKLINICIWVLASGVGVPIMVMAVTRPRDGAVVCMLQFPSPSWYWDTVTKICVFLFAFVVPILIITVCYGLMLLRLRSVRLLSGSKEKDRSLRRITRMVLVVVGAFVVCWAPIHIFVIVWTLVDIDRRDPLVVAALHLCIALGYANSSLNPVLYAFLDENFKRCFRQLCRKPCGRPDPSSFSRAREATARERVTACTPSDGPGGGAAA
HTR2A ag = agonists of mouse serotonin 5-HT2A receptor (HTR2A); P35363; CHO-K1 mHTR2A beta-arrestin complementation, luminescence; percent of 30 µM serotonin response; activation, % at 7.6 µM; 0.66% of 360,000 active; AID 624169;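 active = activation above a run cutoff, the mean activation of all tested compounds plus 3 SD, cut at about 14% in these data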
OPRM1-OPRD1 inv = inverse agonists of human mu-delta opioid receptor heterodimerization; 0.21% of 340,000 active; cell-based MOR-DOR heterodimer luminescence, inverse agonism; P35372+P41143; AID 504357; inhibition, % at 9.3 µM; in the data active = inhibition above about 22%, passing the limit was not always enough
HTR5A ag = counter-screen for OPRM1-OPRD1 agonists: human HTR5A agonism; P47898; HTR5A agonist assay, luminescence, cell-based; activation, % at 9.3 µM; 0.61% of 340,000 active; AID 504692; in the data active = activation mostly above about 9.5%, no sharp cut-off; inactive = mostly below about 7.6%
HTR5A inv ag = counter-screen for OPRM1-OPRD1 inverse agonists: human HTR5A inverse agonism. HTR5A cell line, luminescence. 0.083% of 340,000 active. P47898. inhibition, % at 9.3 µM. AID 504634; in the data active = inhibition mostly above about 23%, no sharp cut-off; inactive = mostly below about 18%
MOR-DOR inv conf = confirmation of human OPRM1-OPRD1 heterodimerization inverse agonists | shares compounds with OPRM1-OPRD1 inv | cells expressing OPRM1/OPRD1 heterodimer, luminescence | inhibition, % at 9.3 µM | 20% of 580 active | AID 504900; in the data active = inhibition above about 32%
HTR5A inv count = inverse agonist of human HTR5A in OPRM1-OPRD1 counter-screen | HTR5A-expressing cells, luminescence, inverse agonism | 580 tested, under 10 active | shares compounds with OPRM1-OPRD1 inv | inhibition, % at 9.3 µM; call rule not given here
Each line names hits and unclear results; the compound was inactive in the other large screens (follow-up assays come after a bar, where shown).

COc1ccc(-c2cc(C(=O)NC3CCCC3)c3ccccc3n2)cc1OC	none
CN(C)c1ccc(CC(=O)c2nc3ccccc3s2)cc1	OPRM1-OPRD1 inv 24 | MOR-DOR inv conf inactive | HTR5A inv count inactive
O=C(Nc1ccc2c(c1)OCCO2)C1c2ccccc2OCC(=O)N1CC(F)(F)F (stereo not drawn)	none (no result: MOR-DOR ag, OPRM1-OPRD1 inv, HTR5A ag, HTR5A inv ag)
Cc1ccc(S(=O)(=O)/N=C2\C=C(NS(=O)(=O)c3ccccc3)C(=O)c3ccccc32)c(C)c1	OPRM1-OPRD1 inv 30 | MOR-DOR inv conf inactive | HTR5A inv count inactive
O=C(Cn1cncn1)N/N=C/c1ccc(Cl)cc1	none
CC(=O)Oc1ccc(Cn2c(C)c(C(=O)NCc3ccc4c(c3)OCCO4)sc2=O)cc1	none (no result: MOR-DOR ag, OPRM1-OPRD1 inv, HTR5A ag, HTR5A inv ag)
Cc1ccccc1-n1c(=O)n(Cc2ccccc2)c(=O)c2[nH]cnc21	none
O=C(NNc1ccc(O)cc1)c1ccc(Br)cc1	OPRM1-OPRD1 inv 66 | MOR-DOR inv conf 62 | HTR5A inv count inactive
CCc1nc2ccc(C(=O)Nc3ccc(C(N)=O)cc3)cn2c1N(CCC(C)C)CCN(C)C	none (no result: MOR-DOR ag, OPRM1-OPRD1 inv, HTR5A ag, HTR5A inv ag)
CNC(=O)C[C@H]1C(=O)N(CCc2ccccc2)C[C@@H]1Cc1ccccc1	none (no result: MOR-DOR ag, OPRM1-OPRD1 inv, HTR5A ag, HTR5A inv ag)
COc1ccc(C2=NN(CN3C(=O)C(=O)c4ccccc43)C(c3ccc(OC)cc3)C2)cc1 (stereo not drawn)	OPRM1-OPRD1 inv 44 | MOR-DOR inv conf inactive | HTR5A inv count inactive
CCCNC(=O)C1(C)CCCN(C(=O)c2cc(C)nn2C(C)(C)C)C1 (stereo not drawn)	none (no result: MOR-DOR ag, OPRM1-OPRD1 inv, HTR5A ag, HTR5A inv ag)
NN=C1C(=O)c2cccc3cccc1c23	OPRM1-OPRD1 inv 57 | MOR-DOR inv conf inactive | HTR5A inv count inactive
CC(=O)NC(c1ccc(Cl)cc1)c1c(O)ccc2ccc(O)cc12 (stereo not drawn)	OPRM1-OPRD1 inv 33 | MOR-DOR inv conf inactive | HTR5A inv count inactive
O=C(NCCc1c[nH]c2ccccc12)c1ccc([N+](=O)[O-])cc1	none
CC(=O)N1CCc2cc(C(=O)CN3CCN(c4ccccc4F)CC3)ccc21	none
CCC(=O)NC(c1ccc(N(C)C)cc1)c1c(O)ccc2ccccc12 (stereo not drawn)	none
CC(=O)NC1C(=O)Nc2c1cccc2C(F)(F)F (stereo not drawn)	OPRM1-OPRD1 inv 30 | MOR-DOR inv conf inactive | HTR5A inv count inactive
O=C1c2ccccc2-c2nccnc21	OPRM1-OPRD1 inv 80, HTR5A inv ag 39 | MOR-DOR inv conf 87 | HTR5A inv count inactive
Cn1c(=O)c2c(nc(N3CCNCC3)n2Cc2cccc3ccccc23)n(C)c1=O	OPRM1-OPRD1 inv 42 | MOR-DOR inv conf inactive | HTR5A inv count inactive
Cc1cc(C)c(N=C2C(=O)Nc3ccccc32)c(C)c1	OPRM1-OPRD1 inv 48 | MOR-DOR inv conf inactive | HTR5A inv count inactive
O=C(Cc1ccc(Cl)cc1)N/N=C1\CCCc2ccccc21	none
CC(C)c1cc(Cn2c3ccccc3c(=O)n2C(C)Cn2cc(-c3ccc(C(C)(C)C)cc3)nn2)on1 (stereo not drawn)	none (no result: MOR-DOR ag, OPRM1-OPRD1 inv, HTR5A ag, HTR5A inv ag)
CC(C)(C)Cc1c(-c2ccc(C#N)cc2)nc2ccc(Cl)cn12	none (no result: MOR-DOR ag, OPRM1-OPRD1 inv, HTR5A ag, HTR5A inv ag)
O=C(COC(=O)C1CCN(S(=O)(=O)c2cccs2)CC1)c1cc2ccccc2o1	OPRM1-OPRD1 inv 58 | MOR-DOR inv conf inactive | HTR5A inv count inactive
O=C(COC(=O)c1ccc(CO)cc1)c1ccc(S(=O)(=O)N2CCCCC2)cc1	OPRM1-OPRD1 inv 38 | MOR-DOR inv conf inactive | HTR5A inv count inactive
Cc1ccc(C(=O)COC(=O)CCC(=O)Nc2ccccc2Cl)cc1[N+](=O)[O-]	OPRM1-OPRD1 inv 45 | MOR-DOR inv conf inactive | HTR5A inv count inactive
Cc1cc(Br)ccc1N=C1C(=O)Nc2ccccc21	OPRM1-OPRD1 inv 50 | MOR-DOR inv conf inactive | HTR5A inv count inactive
COc1ccc(Cc2c(O)nc(SCC(=O)c3ccc(OC)cc3)[nH]c2=O)cc1	none
CCCCOC(=O)c1ccc(NS(=O)(=O)c2cc(-c3nnnn3CC)ccc2OC)cc1	none
CCCCNC(=O)C1CCCN1C(=O)Nc1ccccc1 (stereo not drawn)	none
O=C(C(=O)N1CCN(c2ccccc2)CC1)c1ccco1	none (no result: MOR-DOR ag, OPRM1-OPRD1 inv, HTR5A ag, HTR5A inv ag)
COc1ccc(NC(=O)c2cc(-c3ccccn3)nc3c(C)cc(C)cc23)c(C)c1	none
Cc1ccc(SCC(=O)OCC(=O)N(CC(C)C)C2CCS(=O)(=O)C2)cc1C (stereo not drawn)	OPRM1-OPRD1 inv 24 | MOR-DOR inv conf inactive | HTR5A inv count inactive
O=C(c1ccco1)C(O)c1ccco1 (stereo not drawn)	OPRM1-OPRD1 inv 70, HTR5A inv ag 35 | MOR-DOR inv conf inactive | HTR5A inv count inactive
Cc1cc(O)c(/C=N/Nc2ccc(Cl)cc2)c(=O)o1	OPRM1-OPRD1 inv 46 | MOR-DOR inv conf inactive | HTR5A inv count inactive
COc1ccc2c(c1)C(=O)C(=O)N2	OPRM1-OPRD1 inv 63, HTR5A inv ag 31 | MOR-DOR inv conf inactive | HTR5A inv count inactive
CC(=O)NC(c1cccc(F)c1)c1nc(-c2cnn(C)c2)cs1 (stereo not drawn)	none (no result: MOR-DOR ag, OPRM1-OPRD1 inv, HTR5A ag, HTR5A inv ag)
CN(C)c1nc(=NCc2cccs2)ss1	OPRM1-OPRD1 inv 59 | MOR-DOR inv conf inactive | HTR5A inv count inactive
CC(=O)c1cccc2c(O)c(C3=Nc4ccccc4C3=O)[nH]c12	OPRM1-OPRD1 inv 36 | MOR-DOR inv conf inactive | HTR5A inv count inactive
Cc1cc(C)nc(NNS(=O)(=O)c2c(F)cc(F)cc2Br)n1	OPRM1-OPRD1 inv 31 | MOR-DOR inv conf inactive | HTR5A inv count inactive
Cc1ccc(C)c(NC(=O)CS(=O)(=O)c2c[nH]c3ccccc23)c1	none
NC(Cc1ccc(C(F)(F)F)cc1)c1csc(NC(=O)Nc2ccccc2Oc2ccccc2)n1 (stereo not drawn)	none (no result: MOR-DOR ag, OPRM1-OPRD1 inv, HTR5A ag, HTR5A inv ag)
COC(=O)CCC/C=C1/SCC(NC(=O)c2ccccc2)C1=O (stereo not drawn)	OPRM1-OPRD1 inv 33 | MOR-DOR inv conf inactive | HTR5A inv count inactive
Cc1cccc(C)c1N=C1C(=O)Nc2ccccc21	OPRM1-OPRD1 inv 46 | MOR-DOR inv conf inactive | HTR5A inv count inactive
CC(=O)c1ccc(NC(=O)CCC(=O)OCC(=O)c2cccc([N+](=O)[O-])c2)cc1	OPRM1-OPRD1 inv 61 | MOR-DOR inv conf 51 | HTR5A inv count inactive
Cn1cnc([N+](=O)[O-])c1S(=O)(=O)Oc1ccc(Cl)cc1	OPRM1-OPRD1 inv 40 | MOR-DOR inv conf inactive | HTR5A inv count inactive
CN(C)C(=O)c1cc2c(c(-c3cccc(C4=CCCCC4)c3)n1)[C@@H](CCO)N(S(=O)C(C)(C)C)C2 (stereo partly drawn)	none (no result: MOR-DOR ag, OPRM1-OPRD1 inv, HTR5A ag, HTR5A inv ag)
CCS(=O)(=O)N1CCC(C(=O)OCC(=O)c2ccc(Br)cc2)CC1	OPRM1-OPRD1 inv 35 | MOR-DOR inv conf inactive | HTR5A inv count inactive
Cc1ccc(C(O)c2ncc(-c3ccccc3Cl)[nH]2)c(C)c1 (stereo not drawn)	none (no result: MOR-DOR ag, OPRM1-OPRD1 inv, HTR5A ag, HTR5A inv ag)
CC(=O)Nc1ccc(NC(=O)CCC(=O)OCC(=O)c2ccc(C)c([N+](=O)[O-])c2)cc1	OPRM1-OPRD1 inv 57, HTR5A inv ag 21 | MOR-DOR inv conf 36 | HTR5A inv count inactive
COC(=O)C1(C(=O)OC)C[C@H](/C=C/c2ccccc2)N(Cc2ccccc2OC)[C@@H]1c1ccccc1	none (no result: MOR-DOR ag, OPRM1-OPRD1 inv, HTR5A ag, HTR5A inv ag)
O=C1Nc2ccccc2C1=Nc1ccccc1-c1ccccc1	OPRM1-OPRD1 inv 62 | MOR-DOR inv conf inactive | HTR5A inv count inactive
CC1CCCN(c2ccc(/C=C(\C#N)c3nn(-c4ccccc4)c(N)c3C#N)cc2[N+](=O)[O-])C1 (stereo not drawn)	OPRM1-OPRD1 inv 29 | MOR-DOR inv conf inactive | HTR5A inv count inactive
Cn1c(=O)[nH]c(=O)c2c1nc(N1CCNCC1)n2Cc1cccc2ccccc12	OPRM1-OPRD1 inv 38 | MOR-DOR inv conf inactive | HTR5A inv count inactive

Compound activity deposited in PubChem BioAssay by The Scripps Research Institute Molecular Screening Center.
